Assay [1] has as its system Plasmodium falciparum Sir2 (PF13_0152, Sir2A). The assay is described as follows: Plasmodium falciparum Sir2A binding compounds – biochemical, small-molecule microarray, 635 nm fluorescence, primary screen (AID 1098).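 Note: score merges spot fluorescence intensity with its signal-to-noise ratio.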 The settings on record: fluorescence 635 nm, higher = more signal.
Assay [2] in a line: probe aDKK1 binding to arrayed compounds – biochemical, biotinylated probe, 635/667 nm fluorescence, primary screen (AID 1099).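 Note: score merges 667nm spot fluorescence with signal to noise across triplicate slides.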 The settings on record: small-molecule microarray, higher = more signal.
A short description of assay [3]: probe aCHRDL2 binding to arrayed compounds – biochemical, biotinylated probe, 635/667 nm fluorescence, primary screen (AID 1100). The note with it: small-molecule microarray, higher = more signal.
Assay [4] is described as follows: change in splice reporter luminescence, either direction, cell-based, HEK293, spliceosome inhibition project, primary screen (AID 1101).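 Note: HEK293 cells carrying a splicing-competent luciferase reporter gene; test concentration not given here.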 The note with it: HEK293 splicing luciferase reporter, 24 h, higher = more signal, called active from +8 up or from −8 down. A general note: Reporter assays use an easily measured gene product as a stand-in for the process of interest.

Assay [5] concerns the target Fibroblast growth factor 10 (Homo sapiens) (UniProt O15520). The assay is described as follows: compounds binding fibroblast growth factor 10 – biochemical, small-molecule microarray, 635 nm fluorescence, primary screen (AID 1102). The note with it: FGF10 binding, fluorescence 635 nm, higher = more signal.
Assay [6] has as its system glycogen synthase kinase-3 (GSK3A per assay name; protocol says GSK3B). The experiment in a line: compounds binding glycogen synthase kinase-3 – biochemical, small-molecule microarray, 635 nm fluorescence, GSK3A, primary screen (AID 1103). Note: the record names both GSK3A and GSK3B. The settings on record: fluorescence 635 nm, higher = more signal.
The target in assay [7] is Epidermal growth factor receptor (Homo sapiens) (UniProt P00533). The experiment in a line: compounds binding epidermal growth factor receptor – biochemical, small-molecule microarray, 635 nm fluorescence, primary screen (AID 1104).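 Note: score merges 667 nm emission intensity with spot signal to noise over triplicate slides.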 The note with it: EGFR binding, higher = more signal.
The target of assay [8] is Follistatin-related protein 3 (Homo sapiens) (UniProt O95633). The assay is described as follows: compounds binding follistatin-related protein 3 – biochemical, small-molecule microarray, 635 nm fluorescence, primary screen (AID 1105).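 Note: score merges emission near 667 nm and signal to noise per printed spot across three slides.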 The note with it: FSTL3 binding, higher = more signal.
Assay [9] concerns the target Dickkopf-related protein 1 (Homo sapiens) (UniProt O94907). The assay is described as follows: small molecules binding DKK1 protein – biochemical, small-molecule microarray, 635 nm fluorescence scan, primary screen (AID 1106).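 Note: score merges emission near 667 nm with signal to noise over three replicate slides.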 The note with it: higher = more signal.
Assay [10] has as its system Inhibin beta A chain (activin A). The assay is described as follows: small molecules binding activin A – biochemical, small-molecule microarray, 635 nm fluorescence scan, primary screen (AID 1107).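 Note: mouse activin A protein probed at 4.33 µg/mL on printed slides; score merges bound-protein fluorescence near 667 nm with spot signal-to-noise.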 The settings on record: INHBA, higher = more signal.
Assay [11] deals with Human papillomavirus type 1a protein E7 (residues 44-93). The assay is described as follows: small molecules binding HPV E7 44-93 – biochemical, small-molecule microarray, residues 44-93, 635 nm fluorescence, primary screen (AID 1108).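 Note: E7 fragment applied at 1 µg/mL in TBST for 1 h at 4 C; score combines spot fluorescence with its signal to noise ratio.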 The settings on record: fluorescence 635 nm, higher = more signal.
Assay [12] is described as follows: hepatitis C replication reporter changes, two-sided – Huh7 cells, luciferase reporter, HCV replication inhibitor project, primary screen (AID 1109).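 Note: huh7 hepatoma cells harbouring a luciferase neomycin HCV replicon reporter; luciferase luminescence as measure of HCV replicon replication; test concentration not given here.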 The note with it: Huh7 HCV replicon luciferase reporter, 48 h; higher = more signal.
The target in assay [13] is Left-right determination factor 2 (Homo sapiens) (UniProt O00292). The experiment in a line: small molecules binding LEFTY2 protein – biochemical, small-molecule microarray, 635 nm fluorescence scan, primary screen (AID 1110). The note with it: higher = more signal.
Assay [14] deals with Calmodulin-1 (Homo sapiens) (UniProt P0DP23). The assay is described as follows: small molecules binding calmodulin-1 with EGTA – biochemical, small-molecule microarray, Cy5-labelled CALM1, profiling panel (AID 1111).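 Note: labelled calmodulin applied in Tris saline Tween buffer holding calcium plus EGTA and DTT.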 The settings on record: Cy5-CALM1 binding fluorescence, higher = more signal.
For assay [15] the target is unchanged. The experiment in a line: small molecules binding Ca-loaded calmodulin-1 – biochemical, small-molecule microarray, Cy5-labelled CALM1, plus calcium, artefact control for SMM control-protein annotation, profiling panel (AID 1112).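 Note: score merges spot fluorescence with signal to noise from triplicate slides.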 The settings on record: Cy5-CALM1 binding fluorescence, higher = more signal.
The nature of assay [16]: probe aWnt5a binding to arrayed compounds – biochemical, biotinylated probe, 635/667 nm fluorescence, primary screen (AID 1113).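 Note: score merges 667 nm fluorescence intensity with signal-to-noise per printed feature.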 The settings on record: small-molecule microarray, higher = more signal.
Assay [17] in a line: probe aShh binding to arrayed compounds – biochemical, biotinylated probe, 635/667 nm fluorescence, primary screen (AID 1114).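 Note: probe is biotin-labelled aShh protein from a stem cell growth factor screen; measures binding of labelled protein to compounds printed on the slide; score merges feature fluorescence at 667 nm with signal-to-noise.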 The settings on record: small-molecule microarray, higher = more signal.
Assay [18] can be described thus: probe aNog binding to arrayed compounds – biochemical, biotinylated probe, 635/667 nm fluorescence, primary screen (AID 1115).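 Note: probe is biotinylated aNog protein used at 0.15 µg/mL for 1 h at 4 C; z-score combines 667 nm fluorescence of each spot with its signal to noise.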 The note with it: small-molecule microarray, higher = more signal.
For assay [19], the target named is Torsin-1A-interacting protein 1 (Homo sapiens) (UniProt Q5JTV8). The experiment in a line: compound microarray binding of lysate hLAP1 – cell lysate, small-molecule microarray, COS7 lysate, 635/667 nm fluorescence, primary screen (AID 1116). The settings on record: 635 nm fluorescence, higher = more signal.
The target of assay [20] is Alpha-bungarotoxin (Bungarus multicinctus) (UniProt P60615). The assay is described as follows: compounds binding labelled alpha-BTX control protein – biochemical, small-molecule microarray, Alexa647 label, 635/667 nm fluorescence, artefact control for SMM control protein annotation, profiling panel (AID 1117). The note with it: alpha-BTX-A647 binding fluorescence, higher = more signal.

The source made the active and inactive calls.

Follistatin-related protein 3 (Homo sapiens), sequence (O95633 whole entry, looked up): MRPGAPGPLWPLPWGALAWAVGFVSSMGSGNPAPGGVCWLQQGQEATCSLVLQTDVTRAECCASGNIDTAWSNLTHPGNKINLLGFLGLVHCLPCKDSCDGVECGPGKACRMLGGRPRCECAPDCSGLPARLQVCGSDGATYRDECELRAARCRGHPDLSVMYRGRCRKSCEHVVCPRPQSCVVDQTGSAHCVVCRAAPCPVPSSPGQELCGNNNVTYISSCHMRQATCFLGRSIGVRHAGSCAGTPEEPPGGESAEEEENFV
Torsin-1A-interacting protein 1 (Homo sapiens), sequence (Q5JTV8 whole entry, looked up): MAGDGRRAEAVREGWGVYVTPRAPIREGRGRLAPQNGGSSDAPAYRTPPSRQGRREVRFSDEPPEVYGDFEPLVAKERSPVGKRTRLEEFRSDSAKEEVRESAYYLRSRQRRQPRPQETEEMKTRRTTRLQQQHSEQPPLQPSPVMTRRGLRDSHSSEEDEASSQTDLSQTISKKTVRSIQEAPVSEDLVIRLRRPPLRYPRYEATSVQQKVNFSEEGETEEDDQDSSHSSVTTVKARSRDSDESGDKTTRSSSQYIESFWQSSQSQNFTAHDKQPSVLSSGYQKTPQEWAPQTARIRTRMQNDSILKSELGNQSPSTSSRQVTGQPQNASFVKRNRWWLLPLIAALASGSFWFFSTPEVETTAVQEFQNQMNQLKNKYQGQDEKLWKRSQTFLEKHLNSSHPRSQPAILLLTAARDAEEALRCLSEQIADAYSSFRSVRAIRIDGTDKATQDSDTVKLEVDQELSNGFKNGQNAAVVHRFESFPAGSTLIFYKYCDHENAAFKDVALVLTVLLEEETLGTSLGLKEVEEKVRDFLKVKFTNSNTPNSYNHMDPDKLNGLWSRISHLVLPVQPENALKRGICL
Epidermal growth factor receptor (Homo sapiens), sequence (P00533 whole entry, looked up): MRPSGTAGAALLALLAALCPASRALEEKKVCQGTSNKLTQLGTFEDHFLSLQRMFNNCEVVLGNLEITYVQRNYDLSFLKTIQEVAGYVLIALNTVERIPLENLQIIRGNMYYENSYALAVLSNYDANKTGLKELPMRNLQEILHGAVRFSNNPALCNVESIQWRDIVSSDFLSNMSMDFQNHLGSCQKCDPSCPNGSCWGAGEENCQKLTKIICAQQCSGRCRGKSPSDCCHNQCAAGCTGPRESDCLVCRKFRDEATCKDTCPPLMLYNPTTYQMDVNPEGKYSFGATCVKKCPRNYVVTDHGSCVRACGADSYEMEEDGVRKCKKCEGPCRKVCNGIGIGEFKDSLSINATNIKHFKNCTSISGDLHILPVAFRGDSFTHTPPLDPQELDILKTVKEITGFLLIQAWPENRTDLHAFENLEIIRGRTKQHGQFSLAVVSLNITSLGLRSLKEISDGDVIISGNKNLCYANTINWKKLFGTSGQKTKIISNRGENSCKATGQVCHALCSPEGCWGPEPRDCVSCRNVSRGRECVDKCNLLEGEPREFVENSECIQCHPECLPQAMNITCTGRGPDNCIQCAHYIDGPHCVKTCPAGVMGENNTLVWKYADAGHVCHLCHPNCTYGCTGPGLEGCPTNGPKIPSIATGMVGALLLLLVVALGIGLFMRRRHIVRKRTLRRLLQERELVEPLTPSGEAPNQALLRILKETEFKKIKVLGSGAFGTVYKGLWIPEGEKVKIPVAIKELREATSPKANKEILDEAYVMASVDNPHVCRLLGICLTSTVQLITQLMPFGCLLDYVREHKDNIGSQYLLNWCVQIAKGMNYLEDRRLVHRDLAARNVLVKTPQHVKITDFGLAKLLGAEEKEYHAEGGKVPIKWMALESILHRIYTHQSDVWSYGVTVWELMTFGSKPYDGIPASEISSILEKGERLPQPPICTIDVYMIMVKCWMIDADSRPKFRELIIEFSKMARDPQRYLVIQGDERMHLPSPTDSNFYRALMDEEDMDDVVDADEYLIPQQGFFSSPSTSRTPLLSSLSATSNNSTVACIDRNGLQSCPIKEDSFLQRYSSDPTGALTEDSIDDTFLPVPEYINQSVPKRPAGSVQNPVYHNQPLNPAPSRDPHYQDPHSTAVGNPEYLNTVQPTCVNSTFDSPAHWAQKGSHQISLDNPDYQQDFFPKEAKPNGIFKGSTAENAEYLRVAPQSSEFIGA
Dickkopf-related protein 1 (Homo sapiens), sequence (O94907 whole entry, looked up): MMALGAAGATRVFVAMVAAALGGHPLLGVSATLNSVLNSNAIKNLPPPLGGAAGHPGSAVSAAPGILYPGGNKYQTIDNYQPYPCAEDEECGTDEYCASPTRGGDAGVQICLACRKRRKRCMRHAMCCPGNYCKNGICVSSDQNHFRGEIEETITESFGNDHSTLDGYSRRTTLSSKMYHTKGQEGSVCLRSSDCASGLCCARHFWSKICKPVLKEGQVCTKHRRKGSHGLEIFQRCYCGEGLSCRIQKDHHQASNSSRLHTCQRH
Fibroblast growth factor 10 (Homo sapiens), sequence (O15520 whole entry, looked up): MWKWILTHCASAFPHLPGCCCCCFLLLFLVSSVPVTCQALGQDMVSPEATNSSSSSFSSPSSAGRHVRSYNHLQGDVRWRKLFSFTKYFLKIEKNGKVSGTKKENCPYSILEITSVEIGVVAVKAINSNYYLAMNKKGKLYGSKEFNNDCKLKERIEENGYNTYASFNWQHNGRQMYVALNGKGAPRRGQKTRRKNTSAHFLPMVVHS
Left-right determination factor 2 (Homo sapiens), sequence (O00292 whole entry, looked up): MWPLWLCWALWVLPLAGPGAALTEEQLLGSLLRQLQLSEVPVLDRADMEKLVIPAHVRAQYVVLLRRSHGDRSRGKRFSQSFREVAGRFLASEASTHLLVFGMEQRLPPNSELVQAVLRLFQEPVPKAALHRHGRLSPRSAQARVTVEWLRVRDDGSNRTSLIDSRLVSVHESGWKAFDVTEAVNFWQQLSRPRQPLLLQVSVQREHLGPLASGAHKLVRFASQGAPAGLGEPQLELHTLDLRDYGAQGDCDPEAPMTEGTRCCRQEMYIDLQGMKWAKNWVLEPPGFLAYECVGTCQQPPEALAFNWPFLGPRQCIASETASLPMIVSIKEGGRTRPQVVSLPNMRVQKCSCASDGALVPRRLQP
Alpha-bungarotoxin (Bungarus multicinctus), sequence (P60615 whole entry, looked up): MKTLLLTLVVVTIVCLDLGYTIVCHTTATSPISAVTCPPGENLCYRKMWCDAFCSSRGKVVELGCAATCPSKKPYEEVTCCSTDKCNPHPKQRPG

Regarding `COC(=O)[C@@]1(Cc2ccc(F)cc2)[C@H]2c3cc(C(=O)N4CCCC4)n(C)c3C[C@H]2CN1C(=O)c1ccccc1`, the composite z-score in assay [1] is 1.24; in [2], 0.874; in [3] it was 1.22; in [5] it was 0.549; in assay [6], 0.128; in [7] it was -0.372. Also, the composite z-score in [8] was -0.296; in [9], -0.856; in [10], 1.21; in [11] it was -0.919; in assay [13], -0.917; in [14], 2.5. Further, the composite z-score in [15] worked out at 1.11; in [16], 0.122; in assay [17], 0.0044; in assay [18], 1.39; in [19] it was 2.84; in assay [20], 0.121. In addition, the z-score in assay [4] was -2.19 (inactive); in assay [12], -1.4.
Regarding `COCCOC(=O)N1C(=O)[C@@]2(c3cc(C#CC4(O)CCCCCC4)ccc31)[C@H](C(=O)N1CCN(c3ncccn3)CC1)[C@H]1C(=O)O[C@H](c3ccccc3)[C@H](c3ccccc3)N1[C@@H]2c1ccccc1OCCO`, the composite z-score in assay [1] is 1.27; in assay [2], -0.0139; in assay [3], -0.113; in [5] it was 0.864; in assay [6], 1.29; in assay [7] it was 0.906. Also, the composite z-score in assay [8] was found to be 1.29; in [9], 1.32; in assay [10], 0.521; in [11], 1.37; in [13], 1.2; in assay [14], 0.348. In addition, the composite z-score was 0.0618 in assay [15]; -0.184 in assay [16]; 0.116 in assay [17]; -0.263 in [18]; 0.334 in assay [19]; 0.684 in [20]. For the same molecule, the figures for the z-score in assay [4] and in [12] were -0.278 (inactive) and -2.22, respectively.
Turning to `C[C@@]12COC[C@]13C=C(Br)[C@H](C2)[C@@]1(CO1)C3=O`, the composite z-score is -0.363 in [1]; -0.101 in assay [2]; 0.262 in assay [3]; -0.732 in assay [5]; -1.02 in assay [6]; -0.886 in assay [7]. Further, the composite z-score in assay [8] was -0.449; in assay [9] it was -0.614; in assay [10] it was 0.701; in [11], -2.3; in assay [13], -0.777; in assay [14], -0.66. Moreover, the composite z-score was -0.691 in [15]; -0.176 in assay [16]; -0.214 in assay [17]; -0.256 in assay [18]; -1.17 in assay [19]; -0.455 in [20]. Further, the z-score in assay [4] is -0.374 (inactive); in assay [12], -2.64.
As for `CN1C(=O)C2C=CC(C(O)c3cc(C(F)(F)F)cc(C(F)(F)F)c3)N(Nc3ccccc3)C2C1=O` (stereo not given), the composite z-score is 0.395 in assay [1]; -0.224 in [2]; 0.0811 in [3]; 0.0307 in assay [5]; -0.107 in assay [6]; -0.0397 in [7]. Further, the composite z-score in assay [8] was -0.247; in [9], -0.887; in assay [10] it was 0.0638; in [11] it was 0.792; in assay [13], -0.715; in [14] it was 0.345. Besides, the composite z-score in assay [15] is -0.151; in [16] it was -0.0346; in [17], -0.138; in assay [18], 0.369; in assay [19], 1.68; in assay [20] it was 0.0299. For the same molecule, the values for the z-score in assay [4] and in [12] were 1.37 (inactive) and -1.08, respectively.
Take `C=CCNC(=O)[C@@H]1[C@H]2C(=O)O[C@H](c3ccccc3)[C@H](c3ccccc3)N2[C@H](c2ccc(O)cc2)[C@@]12C(=O)N(C(=O)OCCOC)c1ccc(C#CCCO)cc12`: the composite z-score worked out at 1.25 in assay [1]; 0.373 in assay [2]; 0.42 in assay [3]; 1.37 in assay [5]; 1.04 in assay [6]; 0.683 in [7]. Further, the composite z-score in assay [8] was 1.12; in assay [9], 0.921; in assay [10], 0.616; in assay [11], -0.472; in [13], 0.863; in [14], 0.355. Also, the composite z-score was 0.349 in assay [15]; -0.0276 in assay [16]; -0.0011 in [17]; 0.565 in assay [18]; 0.394 in assay [19]; 2.29 in [20]. Further, the z-score in [4] is -0.591 (inactive); in [12], -0.118.

These data come from PubChem BioAssay.
